The test system of the assay is Madurella mycetomatis MM55. Kind of assay: percent growth relative to solvent control; higher = less inhibition, active = 20 or less. Conditions: 100 µM; 7 days.
`O=C(Nc1c(O)cccc1-c1nc2c(C(=O)O)cccc2o1)c1cc(-c2ccccc2)on1`: the percent growth is 113% (inactive).

Take `COc1cc(C2=NCCN2)ccc1-n1cc(-c2cccc(C3=NCCN3)c2)nn1`: the percent growth is 166% (inactive).

For `COc1cc(-c2cc(-c3ccc(S(C)(=O)=O)cc3)cnc2N)ccc1O`, the percent growth is 11.2% (active).

On to `Cc1cnc(CCNC(=O)c2cc(-c3ccc(Cl)cc3)cs2)[nH]1`, for which the percent growth is 94.3% (inactive).

In the case of `O=C(Nc1nc(-c2ccccn2)cs1)C1CC1c1ccccc1F` (centres undefined), the percent growth was 46.7% (inactive).

With `CS(=O)(=O)N1CCC(CCn2nc(Cc3cccc4ccccc34)c3c(N)ncnc32)CC1`, the percent growth was 81.9% (inactive).

As for `O=C(Nc1nnc(S)s1)c1cc(Br)ccc1Cl`, the percent growth was 97% (inactive).

As to `Cc1cc2nc(NC(=O)C(C)(C)C)nc(Cl)c2n1Cc1ccc(Cl)cc1`, the percent growth was 82.9% (inactive).

As to `CCCCN(CCCC)c1c(C#N)cc(S(=O)(=O)Nc2ccccc2)cc1C#N`, the percent growth is 85.7% (inactive).

`O=C1Nc2ccc(Br)cc2C12NCCc1c2[nH]c2ccccc12` (centres undefined): the percent growth is 63.6% (inactive).

Turning to `Nc1ncnc2c1ncn2[C@@H]1O[C@H](COS(=O)(=O)NC(=O)c2ccccc2O)[C@@H](O)[C@H]1O`, the percent growth was 60.6% (inactive).

On to `O=C(NCc1cc(Cl)cc(Cl)c1)c1c(C(F)(F)F)nc2ccccn12`, for which the percent growth is 107% (inactive).

Take `O=C(C(Cc1c[nH]c2ccccc12)NS(=O)(=O)c1ccc(Cl)cc1)N1CCCCC1` (centres undefined): the percent growth was 43.6% (inactive).

Regarding `Nc1cccnc1Nc1ccc(Cl)cc1`, the percent growth was 80.6% (inactive).

`CCNC(=O)C(C)Nc1nc(-c2cccnc2)nc2sc(C)c(C)c12` (centres undefined): the percent growth is 90.4% (inactive).

`CN1CCN(S(=O)(=O)c2ccc(-c3ccc4c(Nc5ncc(Cl)cn5)ccnc4c3)cc2)CC1`: the percent growth is 98.9% (inactive).

On to `Cc1cccc(NC(=O)c2cc(S(=O)(=O)N(C)c3ccc(F)cc3)ccc2Cl)n1`, for which the percent growth was 70% (inactive).

For the compound `CC(=O)N(CCN(C(=O)c1ccc(F)cc1)c1ccccc1)c1ccccc1`, the percent growth is 48.9% (inactive).

For `CC(C)C(NC(=O)Cc1cccc2ccccc12)C(=O)Nc1cccc(C#N)c1` (centres undefined), the percent growth is 121% (inactive).

Consider `Nc1ncnc2[nH]nc(Cc3cccc4ccccc34)c12`, for which the percent growth was 118% (inactive).

As for `CO[C@@H](C(=O)N1Cc2[nH]nc(NC(=O)c3ccc(N4CCN(C)CC4)cc3)c2C1)c1ccccc1`, the percent growth was 157% (inactive).

As for `COc1ccc(C2=NCCN2)cc1-c1cn(-c2cccc(C3=NCCN3)c2)nn1`, the percent growth is 94% (inactive).

Consider `Cc1nn2c(=O)c3c([nH]c2c1-c1ccc(Cl)cc1)CCCC3`, for which the percent growth was 89.2% (inactive).

`CC1CS(=O)(=O)CCN1/N=C/c1ccc([N+](=O)[O-])o1` (centres undefined): the percent growth is 96.8% (inactive).

For the compound `O=C(NC1=NCCS1)c1sc2cc(F)ccc2c1Cl`, the percent growth was 107% (inactive).

Consider `Cc1ccc2oc(-c3cc(NC(=O)Cc4ccccc4)ccc3Cl)nc2c1`, for which the percent growth was 96% (inactive).

With `Cc1ccccc1C(=O)N1N=C(Nc2ccccc2)SC1(C)C`, the percent growth was 93.7% (inactive).

Turning to `Nc1ncc(Br)cc1-c1nc2cc(Cl)cnc2[nH]1`, the percent growth is 105% (inactive).

Regarding `CC(C)c1ncc(-c2ccncc2)c([C@H]2CC[C@H](CNC(=O)c3cccnc3)CC2)n1`, the percent growth was 114% (inactive).

Turning to `FC(F)(F)c1nnc2ccc(Cl)nn12`, the percent growth is 116% (inactive).

As for `CCCCc1ccc(NC(=O)Nc2ccc(O[C@H]3CCCC[C@@H]3N(C)c3ccccc3)c(F)c2)cc1`, the percent growth was 122% (inactive).

For `CC[C@@H]([C@H](C)O)n1ncn(-c2ccc(N3CCN(c4ccc(OC[C@@H]5CO[C@@](Cn6cncn6)(c6ccc(F)cc6F)C5)cc4)CC3)cc2)c1=O`, the percent growth is 0.417% (active).

Consider `CCOc1ccc(-c2nc(NC(=O)CS(=O)(=O)c3ccccc3)sc2C)cc1`, for which the percent growth is 51.4% (inactive).

On to `CS(=O)(=O)Cc1nc2ccccc2oc1=O`, for which the percent growth was 87.9% (inactive).

As to `CN(C)CCNC(=O)N1CCCN(c2ncnc3cc(-c4ccccc4)sc23)CC1`, the percent growth was 64.5% (inactive).

On to `COc1cccc(OCC(=O)c2ccc(Br)cc2)c1`, for which the percent growth was 81.3% (inactive).

In the case of `COc1cccc(OC)c1C(=O)Nc1ccc(Cl)c(-c2nc3ccccc3s2)c1`, the percent growth is 78.4% (inactive).

On to `COc1ccc(Cl)cc1NC(=O)CN(C)C(=O)c1cnn(-c2ccccc2)n1`, for which the percent growth was 30.8% (inactive).

In the case of `C[C@H]1c2cccc(O)c2C(=O)C2=C(O)[C@]3(O)C(=O)C(C(N)=O)=C(O)[C@@H](N(C)C)[C@@H]3[C@@H](O)[C@@H]21`, the percent growth is 121% (inactive).

Source of the values: the supplement of paper PMC5940239.
